Test results taken from the OligoGym collection.

biological target: EAPP; test: pooled miR-30 sensor sort-seq; sequence = guide strand; conditions: shRNA
Note: reference of the scale not given here.

Question: For TACTGCTCTGTCTTCATCCTCG, which sensor-assay potency score (higher = more potent) is on record?
Answer: Its sensor-assay potency score (higher = more potent) is 0.413.

Question: Which sensor-assay potency score (higher = more potent) does the source give for TCATCGTAGTACCTTGTCGGAG here?
Answer: The sensor-assay potency score (higher = more potent) was -1.04.

Question: Which sensor-assay potency score (higher = more potent) does the source give for AAAGACTTCATCCTTGTCGTAG here?
Answer: Its sensor-assay potency score (higher = more potent) is -0.0566.

Question: For TAGATGATTCACTTTCTCCGGT, which sensor-assay potency score (higher = more potent) is on record?
Answer: The sensor-assay potency score (higher = more potent) was 0.266.

Question: Which sensor-assay potency score (higher = more potent) does the source give for TATATATCATCGTAGTACCTTG here?
Answer: Its sensor-assay potency score (higher = more potent) is -0.621.

biological target: EBNA1BP2; test: as above; conditions: shRNA

Question: Which sensor-assay potency score (higher = more potent) does the source give for TTAGTCTGCAGCTTCTGTCGAA here?
Answer: Its sensor-assay potency score (higher = more potent) is 0.0417.

Question: With TAGAAACTCATCTCTCGCTGGA as the sequence, how does the sensor-assay potency score (higher = more potent) read?
Answer: The sensor-assay potency score (higher = more potent) was 0.612.

Question: TTCTGGATCAACAGCTTTCTGG was tested. Which sensor-assay potency score (higher = more potent) did it give?
Answer: The sensor-assay potency score (higher = more potent) was -1.11.

Question: Which sensor-assay potency score (higher = more potent) does the source give for TATACCGTCGTTTAGCACTGGG here?
Answer: The sensor-assay potency score (higher = more potent) was -0.643.

Question: How did the sensor-assay potency score (higher = more potent) turn out when TTCATCTTCTCTCTTGTTCGTT was run?
Answer: The sensor-assay potency score (higher = more potent) was 0.27.

Question: With TAGTCTGCAGCTTCTGTCGAAT as the sequence, how does the sensor-assay potency score (higher = more potent) read?
Answer: Its sensor-assay potency score (higher = more potent) is -0.943.

Question: With TCATCTTCTCTCTTGTTCGTTT as the sequence, how does the sensor-assay potency score (higher = more potent) read?
Answer: Its sensor-assay potency score (higher = more potent) is -0.122.

Question: With ATCAACAGCTTTCTGGTCCTTG as the sequence, how does the sensor-assay potency score (higher = more potent) read?
Answer: Its sensor-assay potency score (higher = more potent) is -0.301.

Question: With ATAGAAACTCATCTCTCGCTGG as the sequence, how does the sensor-assay potency score (higher = more potent) read?
Answer: Its sensor-assay potency score (higher = more potent) is 0.115.

Question: With TTTCTTAATAGCATTCATCATA as the sequence, how does the sensor-assay potency score (higher = more potent) read?
Answer: The sensor-assay potency score (higher = more potent) was -1.2.

Question: How did the sensor-assay potency score (higher = more potent) turn out when TATTTGACCCTTTCTTGCCAGG was run?
Answer: The sensor-assay potency score (higher = more potent) was -1.16.

Question: With TACATCATCATAGCTCTCCCGA as the sequence, how does the sensor-assay potency score (higher = more potent) read?
Answer: Its sensor-assay potency score (higher = more potent) is -0.31.
